Assay outcomes from PubChem.
Only some compounds are listed: those with a hit (about 0.5% of all), similar ones and a draw of the others.
Tat transport – E. coli Tat export inhibitors, primary screen, MC4100, TorA-mCherry reporter, fluorescence, single point | inhibition, % at 10 µM | 0.036% of 340,000 active;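 active means mean replicate inhibition at least 50% and at least half of replicates individually reaching 50%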;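 further: exported cargo escapes ClpAP degradation while cytoplasmic cargo is degraded and loses fluorescence; 0% = median of neutral control wells and 100% = median of NaSCN control wells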
phage Ecoli inh – growth loss of phage-infected E. coli, primary screen, RecBCD inhibitor project, absorbance, with phage, HTS. inhibition, % at 11.9 µM. 0.26% of 360,000 active. AID 651602, 2012; in the data active means inhibition above about 11%
E coli growth-1 – E. coli growth inhibition, primary screen, OD600; Escherichia coli growth, 23 h; stronger effect = lower value; OD600 absorbance (no concentration beside the values); 0.21% of 330,000 active; AID 1053175, 2014;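 active means OD600 absorbance below the run mean of sample wells minus 3.6 SD, in any replicate, cut at about 0.56 in these data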
E coli growth-2 – E. coli V3065 growth inhibition, primary screen, counter-screen for AddAB inhibitor project, absorbance, OD600; inhibition, % at 11.9 µM; 0.27% of 330,000 active; 18 h;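 active means inhibition above the campaign's mean inhibition across all tested compounds plus 3 SD, cut at about 9.9% in these data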;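 further: uninfected addAB+ strain grown without phage in ampicillin broth; 0% = DMSO wells and 100% = ciprofloxacin 0.95 µg/ml wells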
AddAB inh – growth inhibition of E. coli expressing H. pylori AddAB, primary screen, AddAB inhibitor project, absorbance | inhibition, % at 11.9 µM | 0.29% of 330,000 active; in the data active means inhibition above about 12%;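 further: 0% = vehicle wells of infected cells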
* marks the source's active call; other numbers are inactive results.

How did CC12CCC(C(=O)N(CSC(=S)N/N=C\c3ccccc3Cl)C1=O)C2(C)C (stereo not drawn) do in these assays?
Tat transport: 3; phage Ecoli inh: 5; E coli growth-2: 11*; AddAB inh: 4

How did CCN1C(=O)C2C(c3ccc(-c4ccccc4)c(OC)c3)N[C@@](Cc3ccccc3)(C(=O)OC)C2C1=O (stereo partly drawn) do in these assays?
E coli growth-1: 0.75

How did O=C1c2ccccc2NC(c2ccc(-c3ccc(F)cc3)o2)N1O (stereo not drawn) do in these assays?
Tat transport: -5; phage Ecoli inh: 2; E coli growth-2: 6; AddAB inh: 7

How did O=C1NC(Cc2ccccc2)C(=O)N1Cc1ccccc1 (stereo not drawn) do in these assays?
Tat transport: -4; phage Ecoli inh: 2; E coli growth-1: 0.64

Results for COC(=O)[C@@]12CCCCN1C(c1ccc(-c3ccc(OC)cc3)cc1)C1C(=O)N(C)C(=O)C12 (stereo partly drawn) ?
E coli growth-1: 0.7

How did Cc1ccc(S(=O)(=O)N(C)C(=NS(=O)(=O)c2ccccc2)c2ccccc2)cc1 do in these assays?
E coli growth-1: 0.68

What do the screens show for `COC(=O)C1=C(C)N(Cc2ccccc2)C(=NCc2cc(OC)c(OC)c(OC)c2)NC1c1ccc(Br)cc1` (stereo not drawn)?
E coli growth-1: 0.64

What do the screens show for `COc1ccc2[nH]c(C)c(CCN3C(=O)OC(C)(C)C3(C)O)c2c1` (stereo not drawn)?
Tat transport: -6; phage Ecoli inh: 2; E coli growth-1: 0.63*; E coli growth-2: 2; AddAB inh: -3

How did CC[n+]1ccc(C=C2Sc3ccccc3N2CCCS(=O)(=O)[O-])c2ccccc21 do in these assays?
E coli growth-1: 0.71

Results for CC(C)c1ccc2c(c1)C(N1CCNCC1)Cc1ccc(F)cc1S2 (stereo not drawn) ?
phage Ecoli inh: 4; E coli growth-1: 0.13*; E coli growth-2: 1; AddAB inh: 1

Results for COc1ccccc1C(=O)Nc1ccc(S(=O)(=O)Nc2nccs2)cc1 ?
Tat transport: 3; phage Ecoli inh: 1; E coli growth-1: 0.66; E coli growth-2: -1; AddAB inh: 2

Results for Cc1[nH]nc(SCC(=O)Nc2ccc(C#N)cc2)c1[N+](=O)[O-] ?
Tat transport: -8; phage Ecoli inh: 10; E coli growth-2: 7; AddAB inh: 10

How did CCOC(=O)c1ccc([N+]([O-])=Cc2ccccc2)cc1 do in these assays?
E coli growth-1: 0.69

What do the screens show for `C#CCOCCOCCOCCNc1nc(N2CCOCC2)nc(N2CCN(C(=O)C(Cc3ccc(O)cc3)n3cc(CCO)nn3)CC2)n1` (stereo not drawn)?
E coli growth-1: 0.7

What do the screens show for `CC(C)CNC(=S)NC(=O)c1csc([N+](=O)[O-])c1`?
Tat transport: -15; phage Ecoli inh: 1; E coli growth-1: 0.57; E coli growth-2: -1; AddAB inh: 4

Results for Cc1cc(Nc2cccc(Cl)c2)nc(NCc2ccccc2)n1 ?
Tat transport: -2; phage Ecoli inh: 4; E coli growth-1: 0.46*; E coli growth-2: 1; AddAB inh: 0

How did O=c1cnnc(NN=Cc2ccccn2)[nH]1 do in these assays?
E coli growth-1: 0.43*

What do the screens show for `CCn1cc(C(=O)NNC(=O)c2ccc(Cl)cc2)c(=O)c2ccc(C)nc21`?
Tat transport: 0; E coli growth-1: 0.38*; E coli growth-2: 1; AddAB inh: 2

What do the screens show for `S=C(NCCNCc1ccccc1)NC1CCCCC1`?
E coli growth-2: 98*; AddAB inh: 98*

How did Cc1c(Cl)cnn1CC(=O)NC1C(=O)N2C(C(=O)O)=C(CSc3nnnn3C)CSC12 (stereo not drawn) do in these assays?
Tat transport: 0; phage Ecoli inh: 8; E coli growth-1: 0.074*; E coli growth-2: -2; AddAB inh: -2

What do the screens show for `CCN1CC2C3C(=O)N(Cc4ccccc4)C(=O)C3[C@](C)(C1=O)N2C(=O)c1ccc(F)cc1` (stereo partly drawn)?
E coli growth-1: 0.72

What do the screens show for `CC1(C)CC(=O)C=C(NCCN2CCN(C(=O)Nc3ccccc3)CC2)C1`?
Tat transport: 52*; phage Ecoli inh: 2; E coli growth-1: 0.64; E coli growth-2: -2; AddAB inh: -1
